From PubChem BioAssay (NCATS) come the findings set out here.

Each structure is given as a SMILES string. Inconclusive results are not listed. Active and inactive are the calls of the source. Calls follow the shape of the dose curve; as a rule, active = well fitted inhibition curve with a large enough effect; inconclusive = small, poorly fitted or top-dose-only effect; inactive = no such curve, though single readings can be large or run the other way.

In the assay the target is Cytochrome P450 3A4 (Homo sapiens) (UniProt P08684). Put plainly: qHTS Assay for Inhibitors and Substrates of Cytochrome P450 3A4 (AID 884). Also: nearly all actives have a fitted effect of over 50% in size. The note with it: recombinant CYP3A4, Luciferin-PPXE luminescence; series mostly up to 57.1 µM. How it is done: NIH Molecular Libraries Screening Centers Network [MLSCN]
Cytochrome P450 3A4 (Homo sapiens), sequence (P08684 whole entry, looked up): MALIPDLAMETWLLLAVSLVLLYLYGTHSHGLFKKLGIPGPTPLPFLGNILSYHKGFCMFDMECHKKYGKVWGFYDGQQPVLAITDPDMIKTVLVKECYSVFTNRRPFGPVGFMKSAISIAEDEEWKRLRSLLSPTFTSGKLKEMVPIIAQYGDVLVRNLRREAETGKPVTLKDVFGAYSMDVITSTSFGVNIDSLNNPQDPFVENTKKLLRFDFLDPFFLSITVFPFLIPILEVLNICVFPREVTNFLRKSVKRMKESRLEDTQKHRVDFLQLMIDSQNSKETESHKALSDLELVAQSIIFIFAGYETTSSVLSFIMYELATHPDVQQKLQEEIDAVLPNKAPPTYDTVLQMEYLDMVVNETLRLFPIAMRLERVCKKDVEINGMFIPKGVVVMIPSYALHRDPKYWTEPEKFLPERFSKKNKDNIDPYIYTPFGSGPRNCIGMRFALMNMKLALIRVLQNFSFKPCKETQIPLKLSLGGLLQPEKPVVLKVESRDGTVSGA
NIH Chemical Genomics Center [NCGC]
The P450 gene superfamily is involved in the metabolism and clearance of xenobiotics. This assay used human CYP3A4 to measure the dealkylation of luciferin-6' phenylpiperazinylyl (Luciferin-PPXE; […]) to luciferin. The luciferin is then measured by luminescence after the addition of a luciferase detection reagent. Luciferin-PPXE concentration in the assay was equal to its KM for CYP3A4. Inhibitors and some substrates limit the production of luciferin, and decrease measured luminescence.
NCGC Assay Protocol Summary:
Two uL of enzyme and substrate mix (final concentrations: 20nM CYP3A4, 25uM Luciferin-PPXE, 200mM KPO4) were dispensed into a white, solid bottom 1536-well microtiter plate. 23nL of compound was transferred by a pin tool. The plate was incubated at RT for 10 min. Two uL of an NADPH regeneration solution (Promega supplied reagent) was dispensed and the reaction was allowed to continue for 60 min at RT. Then the reaction was stopped by reconstituted luciferin detection buffer. After another 20 min of incubation the plate was read on the ViewLux (Perkin Elmer) at 60 sec exposure and 2x2 binning. This protocol was carried out with Promega-Glo reagents and further information can be found at http://www.promega.com/tbs/tb325/tb325.pdf. Data were normalized to the to AC100 inhibition (57 uM ketoconazole).
Keywords: P450, CYP3A4, Luciferase, MLSMR, MLSCN, NIH Roadmap, qHTS, NCGC
In general terms: qHTS replaces the single test concentration by a dilution series.
Turning to `O=c1[nH]c(=O)n([C@H]2C[C@H](O)[C@@H](CO)O2)cc1Br`, the outcome was inactive.

Take `CCn1cc(C(=O)O)c(=O)c2cc3c(cc21)OCO3`: the result was inactive.

Regarding `NC(=O)N1c2ccccc2C=Cc2ccccc21`, the outcome was inactive.

For the molecule `CC(=O)OC(C)C[N+](C)(C)C` (stereo not drawn), the result was inactive.

Consider `NC(=Nc1ccccc1)Nc1ccccc1`, for which the outcome was inactive.

As for `CCCN(CCC)CCc1cccc2c1CC(=O)N2`, the outcome was inactive.

With `CCCOc1ccccc1-c1nc2n[nH]nc2c(=O)[nH]1`, the result was inactive.

Take `O=C(O)CCCCCCCC(=O)O`: the result was inactive.

Regarding `CN(C)CCN(Cc1cccs1)c1ccccn1`, the outcome was inactive.

`Cc1ccc(Cl)c(Nc2ccccc2C(=O)O)c1Cl`: the result was inactive.

Consider `C[N+](C)(C)CCOC(N)=O`, for which the outcome was inactive.

As for `CC(C)NNC(=O)c1ccncc1`, the outcome was inactive.

Consider `CCCCCN(CCCCC)C(=O)C(CCC(=O)O)NC(=O)c1ccc(Cl)c(Cl)c1` (stereo not drawn), for which the result was inactive.

`CN(C)C(=O)Oc1ccc[n+](C)c1`: the result was inactive.

On to `CCCN(CCC)C(=O)C(CCC(=O)O)NC(=O)c1ccccc1` (stereo not drawn), for which the result was inactive.

Consider `C=CCc1ccccc1OCC(O)CNC(C)C` (stereo not drawn), for which the outcome was inactive.

For the molecule `CN1CCN(CC(=O)N2c3ccccc3C(=O)Nc3cccnc32)CC1`, the outcome was inactive.

Consider `C[C@H](CS)C(=O)N1CCC[C@H]1C(=O)O`, for which the outcome was inactive.

Take `Fc1ccc(C(c2ccc(F)cc2)N2CCN(C/C=C/c3ccccc3)CC2)cc1`: the outcome was inactive.

Turning to `Cc1scc2c1N(C(=O)CN1CCN(C)CC1)c1ccccc1NC2=O`, the result was inactive.

Consider `CC(C)(Oc1ccc(CCNC(=O)c2ccc(Cl)cc2)cc1)C(=O)O`, for which the outcome was inactive.

For the molecule `CCN(CC)CCNC(=O)c1cc(S(C)(=O)=O)ccc1OC`, the outcome was inactive.

Take `CC(=O)Nc1nnc(S(N)(=O)=O)s1`: the result was inactive.

Consider `CC(C)NCC(O)c1cc(O)cc(O)c1` (stereo not drawn), for which the result was inactive.

In the case of `CN(C)C(=O)Oc1cccc([N+](C)(C)C)c1`, the result was inactive.

With `CCCNC(C)C(=O)Nc1ccccc1C` (stereo not drawn), the outcome was inactive.

Take `CC[N+](C)(C)c1cccc(O)c1`: the outcome was inactive.

Regarding `Nc1c2c(nc3ccccc13)CCCC2O` (stereo not drawn), the outcome was inactive.
